# According to PubChem BioAssay (Tox21):
# “And” between values parts separate entries of the source, which are not always exact repeats. Identical values can stand only once. Results filed as inconclusive are left out. A call without a number means that no potency is given here. More than one record can exist for a structure, and the calls need not agree. The source made the active and inactive calls. Unless noted, calls follow the shape of the dose curve; as a rule, active = well fitted curve in the direction sought with a large enough effect in the repeat runs; inconclusive = weak or mixed curves; inactive = no such curve, though single readings can be large; an effect the other way counts as inactive or inconclusive.
# Tests used:
# [1] = qHTS assay to identify small molecule agonists of the sonic hedgehog signaling (Shh) pathway (AID 1259368; calls by dose curve;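 also: NIH/3T3-derived 3T3Gli1-Luc cells carrying a stable Gli1-driven firefly luciferase reporter; series mostly up to about 92 µM; nearly all actives have a fitted effect of over 15% in size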)
# How it was run: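 Cells of a mouse NIH/3T3 clone stably expressing luciferase under the Gli1 transcriptional response element are exposed to test chemicals for 24 hr at 37 C. Pathway activation is detected as a rise in luminescence.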
# [2] = qHTS assay to identify small molecule antagonists of the sonic hedgehog signaling (Shh) pathway (AID 1259369; calls by dose curve; also: nearly all actives have a fitted effect of over 45% in size; also: potency is read from the fitted curve at half-maximal effect)
# How it was run: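 Cells are plated and held 4hr at 37 C, compounds (DMSO) are pinned in, conditioned medium is added to stimulate the pathway, and after 24hr luciferase reagent is added for 30min before luminescence is read.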
# [3] = target: Estrogen receptor beta (Homo sapiens) (UniProt Q92731); assay: qHTS assay to identify small molecule agonists of the estrogen receptor beta (ER-beta) signaling pathway (AID 1259377; active = well fitted activation curve with a large enough effect in the signal ratio in the repeat runs, not every such curve was filed as active; the % refers to the signal ratio)
# Estrogen receptor beta (Homo sapiens), sequence (Q92731 whole entry, looked up): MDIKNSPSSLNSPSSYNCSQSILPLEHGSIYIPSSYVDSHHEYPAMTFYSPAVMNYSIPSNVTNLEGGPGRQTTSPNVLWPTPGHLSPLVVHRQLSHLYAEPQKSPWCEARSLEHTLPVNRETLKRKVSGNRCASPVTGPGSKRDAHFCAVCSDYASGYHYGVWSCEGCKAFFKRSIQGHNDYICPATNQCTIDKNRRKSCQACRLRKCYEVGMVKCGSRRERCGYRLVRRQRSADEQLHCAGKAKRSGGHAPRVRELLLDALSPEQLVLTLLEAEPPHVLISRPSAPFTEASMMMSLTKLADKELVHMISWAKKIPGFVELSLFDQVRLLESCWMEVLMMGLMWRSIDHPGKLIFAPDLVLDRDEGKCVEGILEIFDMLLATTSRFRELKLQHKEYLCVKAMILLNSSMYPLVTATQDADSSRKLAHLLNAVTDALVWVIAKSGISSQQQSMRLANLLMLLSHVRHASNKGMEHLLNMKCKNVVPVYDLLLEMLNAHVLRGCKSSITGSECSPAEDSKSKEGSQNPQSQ
# How it was run: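 Screening used GripTite ER-beta-UAS-bla cells held in 2% charcoal-stripped FBS medium. After overnight (16 hr) compound incubation at 37C, beta-lactamase activity was detected with a FRET substrate by fluorescence.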
# [4] = target: Estrogen receptor beta (Homo sapiens) (UniProt Q92731); assay: qHTS assay to identify small molecule antagonists of the estrogen receptor beta (ER-beta) signaling pathway (AID 1259378; active = well fitted inhibition curve with a large enough effect in the signal ratio in the repeat runs, not every such curve was filed as active; the % refers to the signal ratio)
# How it was run: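 Antagonist mode: compounds added to beta-lactamase reporter HEK293T ER-beta-UAS cells stimulated with E2 (1nM final), 16 hr at 37C. LiveBLAzer B/G FRET substrate, 2 hours room temperature, fluorescence read-out.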
# [5] = qHTS assay to identify small molecule agonists of the androgen receptor (AR) signaling pathway in the presence of an antagonist - cell viability counter screen (AID 1259379);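 also: MDA-kb2 human breast cancer cells carrying an MMTV luciferase reporter; series mostly up to about 92 µM; nearly all actives have a fitted effect of over 25% in size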
# How it was run: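 Cytotoxicity is assessed by CellTiter-Fluor in MDA-kb2 cells carrying an MMTV-driven luciferase reporter. Cells receive 3.0uM nilutamide plus compounds at 15 concentrations and incubate 16 hr at 37C without CO2 before fluorescence reading.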
# [6] = qHTS assay to identify small molecule agonists of the estrogen receptor beta (ER-beta) signaling pathway - cell viability counter screen (AID 1259380); also: nearly all actives have a fitted effect of over 30% in size
# How it was run: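 Cytotoxicity is measured in parallel with the reporter screen: after 16 hr compound exposure at 37C and a 2 hr LiveBLAzer step, CellTiter-Glo is added to the same ER-beta-UAS-bla HEK293T wells and luminescence read after 30 min.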
# [7] = qHTS assay to identify small molecule antagonists of the estrogen receptor beta (ER-beta) signaling pathway - cell viability counter screen (AID 1259382);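 also: HEK293T cells carrying ER-beta-UAS-bla reporter stimulated with estradiol; series mostly up to about 92 µM; nearly all actives have a fitted effect of over 55% in size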
# How it was run: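 Cytotoxicity counter screen multiplexed with the beta-lactamase antagonist assay: GripTite HEK293T ER-beta-bla cells were treated 16 hr with test chemicals in the presence of 1nM 17-beta-estradiol, and viability was measured by CellTiter-Glo.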
# [8] = qHTS assay to identify small molecule agonists or antagonists of the thyroid stimulating hormone receptor (TSHR) signaling pathway - wild type cell line counter screen (AID 1259384; calls by dose curve)
# How it was run: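 Counter screen in untransfected Hek293: compounds (15-point titration, triplicate) plus phosphodiesterase inhibitor Ro20-1724 added after 18 h plating; 30 min RT. Intracellular cAMP via competitive d2/cryptate immunoassay, 1 h incubation.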
# [9] = target: Thyrotropin receptor (Homo sapiens) (UniProt P16473); assay: qHTS assay to identify small molecule antagonists of the thyroid stimulating hormone receptor (TSHR) signaling pathway (AID 1259385; calls by dose curve; also: nearly all actives have a fitted effect of over 20% in size)
# Thyrotropin receptor (Homo sapiens), sequence (P16473 whole entry, looked up): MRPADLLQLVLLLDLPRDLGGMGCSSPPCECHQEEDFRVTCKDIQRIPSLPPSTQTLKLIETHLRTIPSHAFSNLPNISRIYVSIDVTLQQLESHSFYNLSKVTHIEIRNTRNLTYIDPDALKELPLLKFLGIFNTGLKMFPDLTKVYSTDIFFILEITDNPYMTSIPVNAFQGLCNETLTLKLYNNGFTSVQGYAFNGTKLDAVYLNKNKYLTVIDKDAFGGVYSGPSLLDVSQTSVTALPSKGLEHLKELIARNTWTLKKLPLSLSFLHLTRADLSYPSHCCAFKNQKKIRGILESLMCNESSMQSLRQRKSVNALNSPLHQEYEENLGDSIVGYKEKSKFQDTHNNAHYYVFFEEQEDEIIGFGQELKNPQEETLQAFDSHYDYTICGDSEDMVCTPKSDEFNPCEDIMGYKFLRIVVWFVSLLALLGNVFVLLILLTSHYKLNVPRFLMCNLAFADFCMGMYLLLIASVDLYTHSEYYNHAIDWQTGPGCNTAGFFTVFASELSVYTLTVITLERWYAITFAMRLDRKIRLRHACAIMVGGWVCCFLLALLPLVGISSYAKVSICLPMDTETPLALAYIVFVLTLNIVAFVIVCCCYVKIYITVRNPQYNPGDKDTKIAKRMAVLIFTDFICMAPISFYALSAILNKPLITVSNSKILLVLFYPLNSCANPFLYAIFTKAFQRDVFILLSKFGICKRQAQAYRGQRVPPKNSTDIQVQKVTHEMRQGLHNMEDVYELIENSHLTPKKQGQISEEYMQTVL
# How it was run: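 Antagonist mode: compound-treated TSHR-expressing HEK293 cells were stimulated with 1.5 ng/mL TSH (final) in presence of Ro20-1724 for 30 min at RT. HTRF cAMP detection after 1 h; each compound tested at 15 concentrations, triplicate.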
# [10] = qHTS assay to identify small molecule agonists of the estrogen receptor alpha (ER-alpha) signaling pathway in the presence of an antagonist - cell viability counter screen (AID 1259386);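 also: series mostly up to about 92 µM; cells exposed to compounds for 22 h at 37 °C before the viability read; nearly all actives have a fitted effect of over 30% in size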
# How it was run: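 Cytotoxicity was measured in parallel with the ERE-luciferase agonist screen, in the same wells. The cells were VM7Luc4E2, which endogenously express ER-alpha, and treatment was with compounds plus 10.0nM ICI-182,780 for 22hr.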
# [11] = target: Progesterone receptor (Homo sapiens) (UniProt P06401); assay: qHTS assay to identify small molecule agonists of the progesterone receptor (PR) signaling pathway (AID 1346784; calls by dose curve; also: nearly all actives have a fitted effect of over 30% in size)
# Progesterone receptor (Homo sapiens), sequence (P06401 whole entry, looked up): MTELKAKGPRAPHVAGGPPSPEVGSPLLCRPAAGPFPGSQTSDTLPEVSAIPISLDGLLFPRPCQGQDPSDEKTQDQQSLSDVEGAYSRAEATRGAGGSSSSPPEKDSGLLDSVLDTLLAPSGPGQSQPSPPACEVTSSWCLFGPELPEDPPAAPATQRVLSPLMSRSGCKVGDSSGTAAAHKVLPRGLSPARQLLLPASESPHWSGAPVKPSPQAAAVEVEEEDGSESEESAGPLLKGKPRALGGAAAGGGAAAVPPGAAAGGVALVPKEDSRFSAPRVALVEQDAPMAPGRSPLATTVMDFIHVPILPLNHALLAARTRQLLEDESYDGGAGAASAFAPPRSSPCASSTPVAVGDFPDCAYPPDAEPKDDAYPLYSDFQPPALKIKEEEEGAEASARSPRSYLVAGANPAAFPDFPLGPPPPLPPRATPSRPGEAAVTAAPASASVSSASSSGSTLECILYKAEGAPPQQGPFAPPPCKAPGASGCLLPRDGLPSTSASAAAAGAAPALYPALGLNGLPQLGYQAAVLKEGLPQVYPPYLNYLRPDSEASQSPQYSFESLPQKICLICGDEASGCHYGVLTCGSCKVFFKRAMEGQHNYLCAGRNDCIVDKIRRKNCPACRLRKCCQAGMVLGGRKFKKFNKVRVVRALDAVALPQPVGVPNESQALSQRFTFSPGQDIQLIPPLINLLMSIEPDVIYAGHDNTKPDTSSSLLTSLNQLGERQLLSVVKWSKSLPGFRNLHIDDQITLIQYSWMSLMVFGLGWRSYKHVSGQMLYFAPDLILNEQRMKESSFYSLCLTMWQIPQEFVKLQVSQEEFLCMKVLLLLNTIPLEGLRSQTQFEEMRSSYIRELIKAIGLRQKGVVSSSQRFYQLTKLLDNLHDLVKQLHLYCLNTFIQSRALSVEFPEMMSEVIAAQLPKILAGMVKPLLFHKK
# How it was run: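 Seed PR-UAS-bla HEK 293T cells (2% charcoal-stripped FBS), incubate 6 hr at 37C; add compounds in DMSO, 16 hr at 37C; add LiveBLAzer B/G substrate, 2 hr RT; read fluorescence intensity.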
# [12] = target: Progesterone receptor (Homo sapiens) (UniProt P06401); assay: qHTS assay to identify small molecule antagonists of the progesterone receptor (PR) signaling pathway (AID 1346795; active = well fitted inhibition curve with a large enough effect in the signal ratio in the repeat runs, not every such curve was filed as active; the % refers to the signal ratio; also: potency is read from the fitted curve at half-maximal effect)
# How it was run: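 Screening used a GripTite HEK293T line with PR-responsive UAS-beta-lactamase. Cells were challenged with compound in the presence of 1 nM R5020 final for 16 hr at 37C; B/G FRET substrate, 2 hr room temperature, fluorescence.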
# [13] = qHTS assay to identify small molecule agonists of the progesterone receptor (PR) signaling pathway - cell viability counter screen (AID 1346799; calls by dose curve; also: nearly all actives have a fitted effect of over 45% in size)
# How it was run: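 Using the same plates as the PR reporter screen, HEK293T PR-UAS-bla cells received compounds for 16 hr at 37C and were then lysed with CellTiter-Glo; luminescence was read 30 min later at room temperature.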
# [14] = qHTS assay to identify small molecule agonists of the TGF-beta/Smad signaling pathway - cell viability counter screen (AID 1346829); also: top concentration of the series differs between compounds; nearly all actives have a fitted effect of over 45% in size
# How it was run: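 HEK 293T SBE-bla line, 5 hr compound exposure at 37 C, multiplexed CellTiter-Glo viability read by luminescence.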
# [15] = qHTS assay to identify small molecule agonists of the TGF-beta/Smad signaling pathway (AID 1346859; active = well fitted activation curve with a large enough effect in the signal ratio in the repeat runs, not every such curve was filed as active; the % refers to the signal ratio; also: series mostly up to about 77 µM)
# How it was run: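 Beta-lactamase reporter activity downstream of Smad binding elements was measured in stably transfected HEK 293T cells; compounds were incubated for 5 hr, substrate for 2 hr at room temperature.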
# [16] = qHTS assay to identify small molecule antagonists of the progesterone receptor (PR) signaling pathway - cell viability counter screen (AID 1346798); also: series mostly up to about 92 µM; nearly all actives have a fitted effect of over 50% in size
# How it was run: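 Measures cytotoxicity in parallel with the PR antagonist reporter read: HEK293T PR-UAS-bla cells get compound and R5020 for 16 hr, and remaining viable cells are quantified by CellTiter-Glo luminescence.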
# [17] = qHTS assay to identify small molecule antagonists of the TGF-beta/Smad signaling pathway - cell viability counter screen (AID 1346824); also: nearly all actives have a fitted effect of over 50% in size
# How it was run: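 Cytotoxicity counter-screen run in the same wells as the beta-lactamase Smad reporter read: CellTiter-Glo luminescence after 30 min at room temperature. HEK 293T SBE-bla cells had 5 hr compound exposure at 37 C with TGF-beta1 (0.25 ng/mL stock).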
# [18] = target: Thyrotropin-releasing hormone receptor (Homo sapiens) (UniProt P34981); assay: qHTS assay to identify small molecule antagonists of the thyrotropin-releasing hormone receptor (TRHR) signaling pathway (AID 1346877; active = well fitted inhibition curve with a large enough effect in the repeat runs, not every such curve was filed as active; also: series mostly up to about 51 µM)
# Thyrotropin-releasing hormone receptor (Homo sapiens), sequence (P34981 whole entry, looked up): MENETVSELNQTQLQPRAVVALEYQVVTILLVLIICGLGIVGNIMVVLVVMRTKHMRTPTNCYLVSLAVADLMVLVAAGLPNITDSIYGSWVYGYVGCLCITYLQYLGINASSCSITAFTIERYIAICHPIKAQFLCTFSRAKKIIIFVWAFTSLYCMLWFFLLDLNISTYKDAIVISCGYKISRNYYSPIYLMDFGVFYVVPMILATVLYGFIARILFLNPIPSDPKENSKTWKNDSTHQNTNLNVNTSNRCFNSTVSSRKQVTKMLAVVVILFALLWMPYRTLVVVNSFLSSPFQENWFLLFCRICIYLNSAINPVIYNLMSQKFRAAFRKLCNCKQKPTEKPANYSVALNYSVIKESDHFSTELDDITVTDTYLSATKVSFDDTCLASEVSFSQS
# How it was run: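 Antagonism is measured as suppression of the calcium response to 1 nM TRH in TRHR-HEK293 cells that have been dye-loaded for 2 h at 37 °C after overnight plating. Each compound is tested at 15 concentrations in triplicate.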
# [19] = target: Estrogen receptor (Homo sapiens) (UniProt P03372); assay: qHTS assay to identify small molecule agonists of the estrogen receptor alpha (ER-alpha) signaling pathway in the presence of an antagonist (AID 1259383; calls by dose curve; also: top concentration of the series differs between compounds; nearly all actives have a fitted effect of over 15% in size)
# Estrogen receptor (Homo sapiens), sequence (P03372 whole entry, looked up): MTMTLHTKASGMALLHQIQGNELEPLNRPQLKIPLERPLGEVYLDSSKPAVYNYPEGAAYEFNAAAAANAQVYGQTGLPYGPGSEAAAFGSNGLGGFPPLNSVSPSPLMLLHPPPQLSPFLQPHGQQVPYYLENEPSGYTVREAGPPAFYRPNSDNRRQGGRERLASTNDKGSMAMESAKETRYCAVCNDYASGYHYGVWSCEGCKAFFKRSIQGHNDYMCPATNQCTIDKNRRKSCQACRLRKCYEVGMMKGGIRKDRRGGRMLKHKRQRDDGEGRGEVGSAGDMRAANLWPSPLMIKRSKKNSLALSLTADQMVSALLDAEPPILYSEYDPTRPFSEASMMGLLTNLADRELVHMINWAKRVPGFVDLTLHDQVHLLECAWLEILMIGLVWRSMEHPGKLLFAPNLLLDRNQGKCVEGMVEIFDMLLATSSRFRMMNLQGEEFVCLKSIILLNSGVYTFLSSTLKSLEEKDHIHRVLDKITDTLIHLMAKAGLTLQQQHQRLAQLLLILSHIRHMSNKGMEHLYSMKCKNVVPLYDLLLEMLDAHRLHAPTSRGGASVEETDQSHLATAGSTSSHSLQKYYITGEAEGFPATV
# How it was run: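 Agonist-mode confirmation in the presence of the ER antagonist ICI-182,780 at 10.0nM final. Breast-derived VM7Luc4E2 reporter cells were exposed to compounds for 22hr, and ERE-driven luciferase was quantified by luminescence.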
# [20] = target: Androgen receptor (Homo sapiens) (UniProt P10275); assay: qHTS assay to identify small molecule agonists of the androgen receptor (AR) signaling pathway in the presence of an antagonist (AID 1259381; calls by dose curve; also: nearly all actives have a fitted effect of over 15% in size)
# Androgen receptor (Homo sapiens), sequence (P10275 whole entry, looked up): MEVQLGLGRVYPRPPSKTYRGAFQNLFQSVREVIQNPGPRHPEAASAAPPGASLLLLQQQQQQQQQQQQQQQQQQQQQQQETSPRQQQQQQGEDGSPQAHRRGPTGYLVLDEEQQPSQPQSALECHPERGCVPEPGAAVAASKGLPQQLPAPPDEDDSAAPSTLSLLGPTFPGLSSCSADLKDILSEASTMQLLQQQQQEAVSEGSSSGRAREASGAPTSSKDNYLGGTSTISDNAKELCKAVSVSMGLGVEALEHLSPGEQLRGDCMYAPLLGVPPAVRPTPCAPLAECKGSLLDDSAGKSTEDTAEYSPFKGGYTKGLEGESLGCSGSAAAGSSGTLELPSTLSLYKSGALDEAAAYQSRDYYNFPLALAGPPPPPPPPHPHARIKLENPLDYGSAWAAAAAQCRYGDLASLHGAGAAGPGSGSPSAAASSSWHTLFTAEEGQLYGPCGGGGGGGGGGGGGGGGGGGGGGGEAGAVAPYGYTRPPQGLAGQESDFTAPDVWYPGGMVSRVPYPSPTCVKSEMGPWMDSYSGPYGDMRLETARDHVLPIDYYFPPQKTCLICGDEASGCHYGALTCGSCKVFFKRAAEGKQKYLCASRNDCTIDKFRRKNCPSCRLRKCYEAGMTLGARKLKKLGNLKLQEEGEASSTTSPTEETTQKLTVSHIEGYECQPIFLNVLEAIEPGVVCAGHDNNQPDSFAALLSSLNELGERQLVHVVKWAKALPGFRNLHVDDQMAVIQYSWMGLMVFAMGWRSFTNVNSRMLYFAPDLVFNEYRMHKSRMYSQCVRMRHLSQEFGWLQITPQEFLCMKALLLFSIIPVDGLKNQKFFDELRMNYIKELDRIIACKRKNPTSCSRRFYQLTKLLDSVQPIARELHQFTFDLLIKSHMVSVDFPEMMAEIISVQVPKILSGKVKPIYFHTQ
# How it was run: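 Agonist-mode confirmation screen: human MDA-kb2 cells stably expressing luciferase under an MMTV promoter bearing AR and GR response elements, co-treated with 3.0uM nilutamide (final). Luminescence measured after 16hr compound incubation.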
SMILES,outcome [1],Potency [2],Potency [3],Potency [4],Potency [5],Potency [6],outcome [7],outcome [8],outcome [9],Potency [10],Potency [11],Potency [12],outcome [13],outcome [14],outcome [15],outcome [16],outcome [17],outcome [18],Potency [19],Potency [20]
CC1(C)OC[C@@H]2O[C@@]3(C(=O)O)OC(C)(C)O[C@H]3[C@@H]2O1,inactive,inactive,inactive,inactive,inactive,inactive,inactive,inactive,inactive,inactive,inactive,inactive,inactive,inactive,inactive,–,–,–,–,–
C=CC[N+](C)(C)CC=C,inactive,inactive,inactive,inactive,inactive,inactive,inactive,inactive,inactive,inactive,inactive,inactive,inactive,inactive,inactive,inactive,inactive,inactive,–,–
O=C(O)/C=C/C(=O)O,inactive,inactive,inactive,inactive,inactive,inactive,inactive,–,inactive,inactive,inactive,inactive,inactive,inactive,inactive,–,–,–,–,–
CC(=O)OC1CC(C)OC(C)O1 (stereo not given),inactive,inactive,inactive,inactive,inactive,inactive,inactive,–,–,inactive,inactive,inactive,inactive,inactive,inactive,inactive,inactive,–,–,–
O=C1C(c2[nH]c3ccccc3c2O)=Nc2ccccc21,inactive,inactive,–,inactive,inactive,inactive,inactive,–,inactive,inactive,inactive,inactive,inactive,inactive,inactive,–,–,inactive,–,–
CN(C)c1ccc(Cc2ccc(N(C)C)cc2)cc1,inactive,inactive,inactive,inactive,inactive,inactive,inactive,inactive,inactive,inactive,inactive,inactive,–,inactive,inactive,inactive,inactive,inactive,–,–
CN1C(=O)CC[C@H]1c1cccnc1,inactive,inactive,inactive,inactive,inactive,inactive,inactive,inactive,inactive,inactive,inactive,inactive,inactive,inactive,inactive,inactive,inactive,inactive,–,–
CCCCCCCCCCCCCCCC(=O)OC(C)C,inactive,inactive,inactive,inactive,inactive,inactive,inactive,–,–,inactive,inactive,inactive,inactive,inactive,inactive,inactive,–,inactive,–,–
CC(C)(C#N)c1cc(Cn2cncn2)cc(C(C)(C)C#N)c1,inactive,inactive,inactive,inactive,inactive,inactive,inactive,–,–,inactive,inactive,inactive,inactive,inactive,inactive,inactive,–,–,–,–
O=C1c2ccccc2CCc2ccccc21,inactive,inactive,inactive,inactive,inactive,inactive,inactive,inactive,inactive,inactive,inactive,27.9 µM (active),inactive,inactive,inactive,inactive,inactive,inactive,–,–
CC(=O)c1ccc(O)cc1,inactive,inactive,–,inactive,inactive,inactive,inactive,inactive,inactive,inactive,inactive,inactive,inactive,inactive,inactive,inactive,inactive,–,inactive,–
C=CCc1ccc(OC)c(OC)c1,inactive,inactive,inactive,inactive,inactive,inactive,inactive,–,inactive,inactive,–,–,inactive,inactive,inactive,inactive,–,–,–,–
C=Cc1ccc(C)cc1,inactive,inactive,inactive,inactive,inactive,inactive,inactive,inactive,inactive,inactive,inactive,inactive,inactive,inactive,inactive,–,inactive,inactive,–,–
CC(C)OP(=O)(CP(=O)(OC(C)C)OC(C)C)OC(C)C,inactive,inactive and 1.19 µM (active),inactive,inactive,inactive,inactive,inactive,–,–,inactive,inactive,inactive,inactive,inactive,inactive,inactive,inactive,inactive,inactive,–
O=C(O)c1cc2ccccc2cc1O,inactive,inactive,–,–,inactive,inactive,inactive,inactive,inactive,inactive,inactive,inactive,inactive,inactive,inactive,–,inactive,–,inactive,inactive
COCCOC(=O)c1ccccc1C(=O)OCCOC,inactive,inactive,inactive,inactive,inactive,inactive,inactive,–,inactive,inactive,inactive,inactive,inactive,inactive,inactive,inactive,–,–,–,–
C=C(C)[C@H]1CC=C(C)C(=O)C1,inactive,inactive,inactive,inactive,inactive,inactive,inactive,–,inactive,inactive,inactive,inactive,inactive,inactive,inactive,inactive,inactive,–,–,–
Clc1ccccn1,inactive,inactive,inactive,inactive,inactive,inactive,inactive,–,inactive,inactive,inactive,inactive,inactive,inactive,inactive,–,inactive,inactive,–,–
